# Data published in PubChem BioAssay AID504577 (NMMLSC, 2011).
# Screen size: about 350,000 compounds; about 1,300 (0.37%) were called active. No stated cut-off is given here; in the data, active means response mostly above about 7.3% (no sharp cut-off); inactive means mostly below about 5.4%. For the sample, actives were picked, then their nearest neighbours and some compounds at random.
# Test: regulators of yeast V-ATPase proton pumping, primary screen, pHLuorin cytosolic pH fluorescence (AID 504577); further: actives read high
# Settings: S. cerevisiae, at 10 µM, hits give high values
row,Structure (SMILES),response
1,Cc1ccccc1N1C(=O)NC(=O)/C(=C\c2cc(C)n(C)c2C)C1=O,13.8% (active)
2,Cc1nc2nc(C)c(CCC(=O)N3CCC4(CC3)OCCO4)c(C)n2n1,-4.03% (inactive)
3,CCCC(C)n1[nH]c(=O)c2c1NC(=O)CSC2c1ccc(OC)c(OC)c1 (stereo not given),1.43% (inactive)
4,O=C1NC(=O)N(c2ccccc2)C(=O)/C1=C/c1ccc([N+](=O)[O-])s1,102% (active)
5,CN1CCC[C@@H]1CCO[C@](C)(c1ccccc1)c1ccc(Cl)cc1,-5.35% (inactive)
6,CC(=O)N(C1=NCCCS1)c1ccccc1F,0.19% (inactive)
7,CNC(=O)N(C)c1nnc(C(C)(C)C)s1,2.46% (inactive)
8,COc1ccc(N2C(=O)/C(=C/c3ccco3)C(=O)NC2=S)cc1,8.65% (inactive)
9,Cc1ccc(-n2c(C)cc(/C=C3\C(=O)NC(=O)N(C)C3=O)c2C)cc1C,-0.72% (inactive)
10,O=c1[nH]c(CN2CC=C(c3ccccc3)CC2)nc2scc(-c3cccs3)c12,-2.27% (inactive)
11,N=c1ccccn1Cc1ccccc1,-1.95% (inactive)
12,CCOC(=O)C(O)(c1ccc(N=Cc2ccccc2O)c(C)c1)C(F)(F)F (stereo not given),-2.77% (inactive)
13,CCN(CC)C(=O)c1ccc(NC(=O)c2sccc2-c2ccccc2)cc1,-3.45% (inactive)
14,O=C(COC(=O)Cc1ccccc1)Nc1ccc(F)cc1,-1.24% (inactive)
15,Cc1c(C(=O)O)cccc1-n1c(C)cc(/C=C2\C(=O)NC(=O)N(c3ccc4c(c3)OCO4)C2=O)c1C,-0.49% (inactive)
16,CC12CCC(O)CC1CCC1C2CCC2(C)C(C(=O)CC(O)C(F)(F)F)CCC12 (stereo not given),5.09% (inactive)
17,O=C1NC(=O)N(c2ccc(F)cc2)C(=O)/C1=C/c1ccc2c(c1)CCCN2Cc1ccccc1,1.07% (inactive)
18,COc1ccc(Br)cc1CNCCc1cccc(Cl)c1,1.48% (inactive)
19,COc1cccc(N2C(=O)NC(=O)/C(=C\c3ccc([N+](=O)[O-])s3)C2=O)c1,125% (active)
20,CC(=O)Nc1ccc(C(=O)C(Cc2ccccc2)N(C)C)cc1 (stereo not given),8.72% (active)
